Laboratory results: PubChem BioAssay AID1159580 (chemical genetic matrix, 2015)
Hit rate of the full screen: of about 5,500 compounds, about 2,000 (36%) were called active. Inconclusive results (about 18%) are left out. This is one part of the list. A number with no mark means an inactive call. Cut-off read from the data, not from the text of the source: active = normalized growth mostly below about 0.91 (no sharp cut-off); inconclusive = no clear call, values can overlap the other calls; inactive = mostly above about 0.92.

Assay: chemical genetic growth profiling, strain panel (AID 1159580);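 note: tested at 20 µM; growth read once vehicle control cultures reached saturation at 30 °C; 1 = growth at the plate median or of vehicle wells; lower values mean less growth of the strain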
Conditions: S. cerevisiae deletion strains, growth OD

COc1cc2c(cc1-c1coc3c4c(c(OC)cc3c1=O)OC(C)(C)C=C4)OCO2
normalized growth (locus YAL013W, strain DEP1, active compounds read low): 0.934
normalized growth (locus YAL021C, strain ccr4, active compounds read low): 0.993
normalized growth (locus YAL026C, strain drs2, active compounds read low): 1.03
normalized growth (locus YAL030W, strain snc1, active compounds read low): 1.03
normalized growth (locus YBL061C, strain skt5, active compounds read low): 1.02
normalized growth (locus YBR009C, strain hhf1, active compounds read low): 0.95
normalized growth (locus YBR021W, strain FUR4, active compounds read low): 1.05
normalized growth (locus YBR023C, strain chs3, active compounds read low): 0.971
normalized growth (locus YBR171W, strain sec66, active compounds read low): 1.03
normalized growth (locus YBR229C, strain ROT2, active compounds read low): 0.994
normalized growth (locus YBR231C, strain swc5, active compounds read low): 1.04
normalized growth (locus YBR279W, strain paf1, active compounds read low): 0.985
normalized growth (locus YCL011C, strain gbp2, active compounds read low): 1
normalized growth (locus YCL016C, strain dcc1, active compounds read low): 0.982
normalized growth (locus YCL029C, strain bik1, active compounds read low): 0.985
normalized growth (locus YCL061C, strain MRC1, active compounds read low): 1.01
normalized growth (locus YCL069W, strain vba3, active compounds read low): 1.05
normalized growth (locus YCR088W, strain abp1, active compounds read low): 1.05
normalized growth (locus YDL005C, strain med2, active compounds read low): 1.04
normalized growth (locus YDL035C, strain GPR1, active compounds read low): 0.998
normalized growth (locus YDL040C, strain nat1, active compounds read low): 1.02
normalized growth (locus YDL074C, strain BRE1, active compounds read low): 0.902
normalized growth (locus YDL101C, strain DUN1, active compounds read low): 0.95
normalized growth (locus YDL134C, strain PPH21, active compounds read low): 0.907
normalized growth (locus YDL185W, strain tfp1, active compounds read low): 1.01
normalized growth (locus YDL192W, strain arf1, active compounds read low): 0.966
normalized growth (locus YDR001C, strain nth1, active compounds read low): 1.04
normalized growth (locus YDR069C, strain doa4, active compounds read low): 1.04
normalized growth (locus YDR101C, strain arx1, active compounds read low): 1
normalized growth (locus YDR137W, strain rgp1, active compounds read low): 0.654 (active)
normalized growth (locus YDR159W, strain sac3, active compounds read low): 0.981
normalized growth (locus YDR162C, strain NBP2, active compounds read low): 0.884
normalized growth (locus YDR195W, strain ref2): 1.18 [resistant] (active)
normalized growth (locus YDR297W, strain sur2, active compounds read low): 1.02
normalized growth (locus YDR318W, strain mcm21, active compounds read low): 0.964
normalized growth (locus YDR334W, strain swr1, active compounds read low): 1.04
normalized growth (locus YDR335W, strain msn5, active compounds read low): 1.03
normalized growth (locus YDR388W, active compounds read low): 0.986
normalized growth (locus YDR392W, strain spt3, active compounds read low): 0.295 (active)
normalized growth (locus YDR502C, strain sam2, active compounds read low): 0.97
normalized growth (locus YEL003W, strain gim4, active compounds read low): 1.02
normalized growth (locus YEL037C, strain rad23, active compounds read low): 1.04
normalized growth (locus YEL061C, strain CIN8 (second series), active compounds read low): 1.04
normalized growth (locus YER015W, strain faa2, active compounds read low): 0.991
normalized growth (locus YER016W, strain bim1, active compounds read low): 1.03
normalized growth (locus YER110C, active compounds read low): 0.994
normalized growth (locus YER111C, strain swi4, active compounds read low): 0.994
normalized growth (locus YER155C, strain BEM2 (second series), active compounds read low): 0.926
normalized growth (locus YER155C, strain BEM2, active compounds read low): 0.988
normalized growth (locus YER167W, strain BCK2, active compounds read low): 1.01
normalized growth (locus YFR010W, strain ubp6, active compounds read low): 1.07
normalized growth (locus YGL078C, strain dbp3, active compounds read low): 0.983
normalized growth (locus YGL086W, strain mad1, active compounds read low): 0.959
normalized growth (locus YGL167C, strain pmr1, active compounds read low): 1.02
normalized growth (locus YGL173C, strain kem1, active compounds read low): 1
normalized growth (locus YGL227W, strain vid30, active compounds read low): 1.08
normalized growth (locus YGL240W, strain doc1, active compounds read low): 0.984
normalized growth (locus YGL248W, strain PDE1, active compounds read low): 0.929
normalized growth (locus YGL253W, strain hxk2, active compounds read low): 1.01
normalized growth (locus YGR135W, strain pre9, active compounds read low): 0.916
normalized growth (locus YGR252W, strain gcn5, active compounds read low): 0.863
normalized growth (locus YHR013C, strain ard1, active compounds read low): 0.991
normalized growth (locus YHR027C, strain rpn1, active compounds read low): 1.03
normalized growth (locus YHR030C, strain SLT2, active compounds read low): 0.968
normalized growth (locus YHR079C, strain IRE1 (second series), active compounds read low): 0.995
normalized growth (locus YHR094C, strain hxt1, active compounds read low): 1
normalized growth (locus YHR129C, strain ARP1, active compounds read low): 0.959
normalized growth (locus YHR142W, strain chs7, active compounds read low): 0.976
normalized growth (locus YHR200W, strain rpn10, active compounds read low): 0.957
normalized growth (locus YIL066C, strain RNR3, active compounds read low): 0.991
normalized growth (locus YIL073C, strain SPO22, active compounds read low): 0.919
normalized growth (locus YIL125W, strain kgd1, active compounds read low): 0.982
normalized growth (locus YIR030C, strain dcg1, active compounds read low): 1
normalized growth (locus YJL092W, strain hpr5, active compounds read low): 1.04
normalized growth (locus YJL095W, strain BCK1 (second series), active compounds read low): 0.974
normalized growth (locus YJL095W, strain BCK1, active compounds read low): 0.809
normalized growth (locus YJL115W, strain asf1, active compounds read low): 1.04
normalized growth (locus YJL129C, strain trk1, active compounds read low): 1.03
normalized growth (locus YJL134W, strain LCB3, active compounds read low): 1
normalized growth (locus YJL154C, strain vps35, active compounds read low): 1.04
normalized growth (locus YJL164C, strain tpk1, active compounds read low): 0.968
normalized growth (locus YJL166W, strain qcr8, active compounds read low): 0.933
normalized growth (locus YJL168C, strain set2, active compounds read low): 0.985
normalized growth (locus YJL187C, strain SWE1 (second series), active compounds read low): 0.938
normalized growth (locus YKL009W, strain mrt4, active compounds read low): 1.01
normalized growth (locus YKL068W, active compounds read low): 1
normalized growth (locus YKL085W, strain MDH1 (second series), active compounds read low): 1
normalized growth (locus YKL085W, strain MDH1, active compounds read low): 1
normalized growth (locus YKL160W, strain elf1, active compounds read low): 0.927
normalized growth (locus YKR001C, strain vps1, active compounds read low): 0.937
normalized growth (locus YKR026C, strain gcn3, active compounds read low): 1.06
normalized growth (locus YKR091W, strain srl3, active compounds read low): 1.02
normalized growth (locus YLL001W, strain dnm1, active compounds read low): 1.01
normalized growth (locus YLL026W, active compounds read low): 1.04
normalized growth (locus YLL041C, strain sdh2, active compounds read low): 1.03
normalized growth (locus YLR027C, strain aat2, active compounds read low): 0.992
normalized growth (locus YLR039C, strain RIC1, active compounds read low): 0.788
normalized growth (locus YLR058C, strain SHM2, active compounds read low): 0.984
normalized growth (locus YLR102C, strain apc9, active compounds read low): 0.997
normalized growth (locus YLR221C, strain rsa3, active compounds read low): 1.01
normalized growth (locus YLR258W, strain gsy2, active compounds read low): 0.978
normalized growth (locus YLR262C, strain YPT6 (second series), active compounds read low): 0.681 (active)
normalized growth (locus YLR268W, strain sec22, active compounds read low): 0.998
normalized growth (locus YLR320W, strain mms22, active compounds read low): 0.912
normalized growth (locus YLR342W, strain FKS1 (second series), active compounds read low): 0.936
normalized growth (locus YLR342W, strain FKS1, active compounds read low): 0.968
normalized growth (locus YLR357W, strain rsc2, active compounds read low): 1.12
normalized growth (locus YLR370C, strain arc18, active compounds read low): 0.973
normalized growth (locus YLR371W, strain rom2, active compounds read low): 1.02
normalized growth (locus YLR384C, strain iki3, active compounds read low): 1.03
normalized growth (locus YLR418C, strain cdc73, active compounds read low): 0.798 (active)
normalized growth (locus YML016C, strain PPZ1, active compounds read low): 0.987
normalized growth (locus YML032C, strain rad52, active compounds read low): 0.963
normalized growth (locus YML120C, strain ndi1, active compounds read low): 0.971
normalized growth (locus YML124C, strain tub3, active compounds read low): 1
normalized growth (locus YMR058W, strain fet3, active compounds read low): 1
normalized growth (locus YMR078C, strain ctf18, active compounds read low): 0.986
normalized growth (locus YMR125W, strain sto1, active compounds read low): 1.01
normalized growth (locus YMR129W, active compounds read low): 1.03
normalized growth (locus YMR205C, strain PFK2, active compounds read low): 0.919
normalized growth (locus YMR223W, strain ubp8, active compounds read low): 0.928
normalized growth (locus YMR231W, strain pep5, active compounds read low): 1.01
normalized growth (locus YMR307W, strain GAS1, active compounds read low): 0.685
normalized growth (locus YNL067W, strain RPL9B, active compounds read low): 0.956
normalized growth (locus YNL071W, strain lat1, active compounds read low): 0.799 (active)
normalized growth (locus YNL209W, strain ssb2, active compounds read low): 1
normalized growth (locus YNL233W, strain BNI4, active compounds read low): 0.868 (active)
normalized growth (locus YNL248C, strain rpa49, active compounds read low): 1.1
normalized growth (locus YNL250W, strain rad50, active compounds read low): 0.972
normalized growth (locus YNL271C, strain bni1, active compounds read low): 0.991
normalized growth (locus YNL298W, strain CLA4, active compounds read low): 0.953
normalized growth (locus YNL307C, strain MCK1, active compounds read low): 0.907
normalized growth (locus YNL322C, strain KRE1 (second series), active compounds read low): 1.04
normalized growth (locus YNR049C, strain mso1, active compounds read low): 1.03
normalized growth (locus YNR052C, strain pop2, active compounds read low): 0.944
normalized growth (locus YOL006C, strain TOP1, active compounds read low): 0.842
normalized growth (locus YOL012C, strain htz1): 0.696
normalized growth (locus YOL147C, strain pex11, active compounds read low): 0.996
normalized growth (locus YOR001W, strain rrp6, active compounds read low): 1.02
normalized growth (locus YOR061W, strain CKA2, active compounds read low): 1.02
normalized growth (locus YOR069W, strain VPS5, active compounds read low): 0.973
normalized growth (locus YOR070C, strain gyp1, active compounds read low): 0.992
normalized growth (locus YOR080W, strain dia2, active compounds read low): 1.04
normalized growth (locus YOR083W, strain WHI5, active compounds read low): 0.959
normalized growth (locus YOR106W, strain vam3, active compounds read low): 0.996
normalized growth (locus YOR136W, strain idh2, active compounds read low): 0.98
normalized growth (locus YOR144C, strain elg1, active compounds read low): 0.993
normalized growth (locus YOR184W, strain ser1, active compounds read low): 0.904
normalized growth (locus YOR265W, strain rbl2, active compounds read low): 1.01
normalized growth (locus YOR270C, strain vph1, active compounds read low): 0.871
normalized growth (locus YOR290C, strain snf2, active compounds read low): 0.948
normalized growth (locus YOR316C, strain cot1, active compounds read low): 0.985
normalized growth (locus YPL051W, strain arl3, active compounds read low): 0.895 (active)
normalized growth (locus YPL078C, strain atp4, active compounds read low): 0.95
normalized growth (locus YPL106C, strain sse1, active compounds read low): 1.05
normalized growth (locus YPL240C, strain hsp82, active compounds read low): 1.04
normalized growth (locus YPR119W, strain clb2, active compounds read low): 0.995
normalized growth (locus YPR141C, strain kar3, active compounds read low): 0.999
normalized growth (locus YPR163C, strain tif3, active compounds read low): 0.986
normalized growth (locus YPR167C, strain met16, active compounds read low): 0.972
normalized growth (strain wtn01, active compounds read low): 0.989
